# Data reported in PubChem BioAssay AID489018 (Southern Research Specialized Biocontainment Screening …, 2010).
# The campaign covered roughly 2,300 compounds. About 350 (15%) were called active. Not all results are given here. Measured potencies and affinities stand elsewhere. Values without a mark were called inactive. The rule behind the calls is not given here.
# Assay: HepG2 cell cytotoxicity, dose response, cytotoxicity control for non-replicating M. tuberculosis project (AID 489018);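 note: HepG2 human liver cells; 100% = vehicle-treated cells and 0% = background signal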
# Details: series mostly up to 20 µM; viability: at the top concentration
row,Compound,viability
1,COc1n[nH]c(C(=O)Nc2cc(F)ccc2C)c1[N+](=O)[O-],75.7%
2,Cc1cccc(NC(=O)c2ccc([N+](=O)[O-])o2)c1C,95%
3,Nc1nonc1C(=O)N/N=C/c1ccc([N+](=O)[O-])o1,82.7%
4,O=[N+]([O-])c1ccc(/C=N/NS(=O)(=O)c2ccc(Cl)cc2)o1,103%
5,Cc1ccccc1NC(=O)c1ccc([N+](=O)[O-])o1,102% [at 5 µM]
6,COc1ccc(C(=O)NCC(=O)N/N=C/c2ccc([N+](=O)[O-])o2)cc1OC,91.9%
7,Cc1cc(C)cc(OCC(=O)N/N=C/c2ccc([N+](=O)[O-])o2)c1,92%
8,Cc1cc(C(=O)N/N=C/c2ccc([N+](=O)[O-])o2)c(C)o1,88.4%
9,O=C(Nc1ccccc1)c1cc2ccccc2o1,85.3%
10,CN1C(c2ccccc2)CC(=NO)CC1c1ccccc1 (stereo not given),108%
11,COc1ccccc1NC(=O)c1cnc(SC)nc1,118%
12,O=C(CC(=O)c1cc(Cl)ccc1O)c1ccccc1,102% [at 5 µM]
13,COc1ccc(-c2noc(-c3cc4ccccc4oc3=O)n2)cc1,100%
14,O=C(N/N=C/c1ccc(Br)s1)c1ccccc1[N+](=O)[O-],90.1%
15,CCc1nnc(N/N=C/c2ccc(-c3ccc([N+](=O)[O-])cc3)o2)n1N,95.3%
16,CCCCCCCC(=O)N/N=C/c1ccc([N+](=O)[O-])o1,97.7%
17,O=C(N/N=C\c1ccc([N+](=O)[O-])o1)c1cncc(Br)c1,109% [at 5 µM]
18,COc1ccccc1OCC(=O)N/N=C/C=C/c1ccc([N+](=O)[O-])o1,93.9%
19,O=C(N/N=C/c1ccc([N+](=O)[O-])o1)c1sc2ccccc2c1Cl,78.8%
20,O=C(N/N=C\c1ccc([N+](=O)[O-])o1)C1COc2ccccc2O1 (stereo not given),101%
21,Cc1nonc1C(=O)N/N=C/c1ccc([N+](=O)[O-])o1,96.3%
22,Cc1ccc(OCC(=O)N/N=C/c2ccc([N+](=O)[O-])o2)cc1,95.7%
23,Brc1c(-c2ccc3c(c2)OCO3)nc2ncccn12,86.5% [at 5 µM]

row,Compound,viability
1,O=C(Nc1ccc(N2CCN(C(=O)c3ccco3)CC2)c(Cl)c1)c1cccs1,72%
2,COC(=O)c1ccccc1Sc1ncnc2onc(C)c12,113%
3,Cc1c(Cl)cccc1-c1ccc(CNCc2ccccn2)o1,94.3%
4,N#Cc1nc(-c2ccc(OCc3ccccc3)cc2)oc1NCCCn1ccnc1,77.7%
5,CCOC(=O)C(C)Oc1cc(Cl)c(C=O)cc1OC (stereo not given),94.7%
6,N/N=C(/Cc1nc2ccccc2[nH]1)c1ccc([N+](=O)[O-])cc1,96.1%
7,O=C(Nc1cc(C(F)(F)F)ccc1-n1cncn1)c1ccc([N+](=O)[O-])o1,103%
8,COc1ccccc1-c1nnc(Sc2nc([N+](=O)[O-])nn2C)o1,90.9%
9,Cc1cc(C)c(C(=O)COC(=O)c2ccc([N+](=O)[O-])o2)cc1C,105%
10,COc1ccc2cc(C(=O)C3CCCN(Cc4cccc(C)n4)C3)ccc2c1 (stereo not given),96.1%
11,CCCCOc1ccc(NC(=O)CN2CCN(Cc3ccccc3)CC2)cc1,96.9%
12,CC(C)(C)c1ccccc1OCCOCCN1CCCCCC1,98.4% [at 5 µM]
13,CS/C(Nc1cc(Cl)ccc1Cl)=C(/C#N)C(=O)c1ccco1,87.2%
14,Cc1[nH]c2ccccc2c1C(=O)COC(=O)c1ccc([N+](=O)[O-])s1,114%
15,c1ccc(Nc2nc(-c3ccccn3)cs2)cc1,101% [at 5 µM]
16,c1ccc(-c2n[nH]c(-c3ccccn3)n2)nc1,93.6%
17,COC(=O)C(C)Oc1ccc2cc(-c3ccccc3)c(=O)oc2c1 (stereo not given),103%
18,O=C(CCS(=O)(=O)Cc1ccccc1)Nc1ncc([N+](=O)[O-])s1,112% [at 5 µM]
19,O=S(=O)(c1ccc(OCC2CO2)cc1)c1ccc(OCC2CO2)cc1 (stereo not given),75.9%
20,Cc1ccccc1C(=O)NN1CC(C(=O)OCc2ccc(Cl)c(Cl)c2)CC1=O (stereo not given),119%
21,CCC(C)c1ccc(OCCn2ccnc2)cc1 (stereo not given),80%
22,Cc1ccc2nc(C)c3c(c2c1)COC3,104%
23,Cc1[nH]n(-c2cccc(Cl)c2)c(=O)c1/C=N/n1c(C)nc2ccccc2c1=O,109% [at 5 µM]

row,Compound,viability
1,CC(C)(C)NCC1(CO)SC(N)=NC1=O (stereo not given),106%
2,CCOC(=O)/C=C1\Nc2ccccc2OC1=O,77.3%
3,COc1cc(NC(=O)C/C(C)=N/NC(=O)c2cccs2)c(OC)cc1Cl,73.3%
4,O=C(Nc1nnc(-c2ccco2)o1)c1cccc2ccccc12,108%
5,COC(=O)c1cc(-c2ccc(OC)cc2)on1,116%
6,COc1ccc(/C=C/c2nc3ccccc3c(=O)o2)cc1,113% [at 5 µM]
7,CC(=O)c1ccc(OC(=O)c2ccc(-n3nc(C)cc3C)cc2)cc1,103% [at 5 µM]
8,Cn1nnc(NC(=O)COc2ccc(C3CCCCC3)cc2)n1,106%
9,O=Cc1ccnc(-c2ccc(OC(=O)c3ccco3)cc2)n1,101%
10,Cc1ccc(N/N=C2\CS(=O)(=O)N(C)c3ccsc32)cc1,101%
11,O=C(N/N=C/c1ccc(Br)s1)c1cccnc1,94%
12,COc1cccc(NC(=O)c2ccc(C(=O)c3ccccc3)o2)c1,96.3%
13,O=C(N/N=C/c1ccccn1)c1cc([N+](=O)[O-])cc([N+](=O)[O-])c1,97.3%
14,O=C(N/N=C/c1ccc[nH]1)c1cccnc1,90.3%
15,COc1ccc(OCC(=O)NNC(=O)c2ccccn2)cc1,102%
16,COc1cc(OC)cc(C(=O)NNC(=O)c2ccccn2)c1,82.4% [at 5 µM]
17,COc1ccc(C(=O)N/N=C/c2cccc3cccnc23)cc1,73%
18,O=C(N/N=C/c1ccccn1)c1cccc([N+](=O)[O-])c1,99.3%
19,Cc1ccc2[nH]c(C)c(CCNC(=O)c3cc4cc([N+](=O)[O-])ccc4oc3=O)c2c1,101%
20,Cc1cccc(NCCC(=O)c2ccc([N+](=O)[O-])cc2)c1C,96.3%
21,CC(C)c1ccc(C2=C(O)c3ccccc3C(=O)C2=O)cc1,88.6%
22,O=C(CC1CCCC1)OCn1nnc2ccccc2c1=O,109%
23,O=C(c1cc([N+](=O)[O-])cc([N+](=O)[O-])c1)N(Cc1nnc(-c2ccccc2Cl)o1)C1CC1,91.3%

row,Compound,viability
1,O=C1N/C(=N\c2ccccn2)SC1Cc1ccc(Cl)cc1 (stereo not given),106%
2,COc1cc(/C=C/c2ccc3c([N+](=O)[O-])cccc3n2)ccc1OCC(=O)O,107%
3,CCCOc1ccc(-c2nc(C#N)c(NCCCn3ccnc3)o2)cc1,98.4%
4,O=C(CCSc1nnc(-c2ccccc2)o1)N1CCOCC1,106% [at 5 µM]
5,Cc1onc(-c2ccccc2)c1C(=O)O/N=C(\N)c1ccc([N+](=O)[O-])o1,97%
6,O=C(COC(=O)c1ccc(Br)o1)NCCCc1ccccc1,102%
7,Oc1ccccc1Nc1nc(NCC2CCCO2)c2ccccc2n1 (stereo not given),89.7%
8,O=C(c1ccc([N+](=O)[O-])s1)N1CCN(c2cccc(Cl)c2)CC1,82.3%
9,Cc1ccc(-c2nn(-c3ccccc3)cc2/C=N/NC(=O)c2ccncc2)o1,95.2%
10,O=c1oc(-c2cccs2)nc2c1cnn2-c1ccccc1,94.1%
11,NC(N)=N/N=C/c1cn(-c2ccccc2)nc1-c1cccs1,92.5% [at 5 µM]
12,O=C(N/N=C/c1cccc2nccnc12)c1ccncc1,105%
13,CC(C)(C)Sc1ccc2nc3c(n2c1)CCCC3,95%
14,CCOC(=O)C(Nc1ccc2ccccc2c1)C(=O)OCC,103%
15,CC1Cc2ccccc2N1C(=O)COC(=O)c1ccc(Cl)nc1 (stereo not given),108%
16,CCOC(=O)N/N=C\c1ccc([N+](=O)[O-])s1,75.2%
17,O=C(N/N=C/c1ccc([N+](=O)[O-])s1)c1ccncc1,119%
18,O=C(CNC(=O)c1cccc(F)c1)N/N=C/c1ccc([N+](=O)[O-])s1,95.8% [at 5 µM]
19,CC(C)(C)OC(=O)N/N=C\c1ccc([N+](=O)[O-])s1,91%
20,Cc1ccc(C(=O)N/N=C/c2ccc([N+](=O)[O-])s2)cc1,84.5%
21,O=C(N/N=C/c1ccc([N+](=O)[O-])s1)c1ccccc1,89.3%
22,O=C(N/N=C/c1ccc([N+](=O)[O-])s1)c1cccc(Br)c1,101% [at 5 µM]
23,COC(=O)N/N=C/c1ccc([N+](=O)[O-])s1,75.5%

row,Compound,viability
1,Oc1oc(-c2ccco2)nc1C=Nc1cccc(Cl)c1,107%
2,CCCCOC(=O)C1CCCC(C(=O)OCCCC)N1 (stereo not given),109% [at 5 µM]
3,COC(=O)COc1ccc(S(=O)(=O)N2CCCCCC2)cc1,111%
4,O=C(CNC(=O)c1ccco1)OCc1ccc(C(=O)Oc2ccccc2)cc1,96.8%
5,Cn1c(-c2cccc([N+](=O)[O-])c2)cnc1NCc1cccc(F)c1,95.6%
6,Cc1ccc(C)c(-c2csc(NC(=O)c3cnccn3)n2)c1,98.1%
7,O=C(Nc1nnc(-c2ccccn2)o1)c1cccc(Cl)c1,89.9% [at 5 µM]
8,COCCOC(=O)c1c(C)oc2ccc(OC(=O)c3ccco3)cc12,106% [at 5 µM]
9,O=C(Nc1nnc(-c2ccc(Br)cc2)o1)C1=COCCO1,99.3% [at 5 µM]
10,O=C(c1ccc(-c2ccc([N+](=O)[O-])cc2)o1)N1CCCCCCC1,92.1%
11,FC(F)(F)c1nnc2ccc(Cl)nn12,77.7%
12,Cc1cc(N/N=C/c2ccccc2O)c2ccccc2n1,100% [at 5 µM]
13,COc1ccc(Nc2ccccc2N)cc1,92.6%
14,COc1ccc(/C=N/Nc2cc(C)nc(-n3nc(C)cc3C)n2)cc1,99.2% [at 5 µM]
15,COc1ccc2nc(/N=C(\N)NC(=O)C(C)(C)C)nc(C)c2c1,89%
16,COc1cc(/C=N/Nc2cccc3cccnc23)cc(OC)c1O,115%
17,Cc1nnc(N/N=C/c2ccc(Br)cc2)n1N,100%
18,O=C(c1ccccc1)c1nc[nH]c1C(=O)Nc1ccccc1,85.1%
19,COC(=O)C(O)(c1ccc(NC(=S)NC(=O)c2ccccc2)cc1)C(F)(F)F (stereo not given),105%
20,O=C(N=Nc1c(O)[nH]c2ccc(Br)cc12)c1ccccc1-n1cccc1,78.4%
21,O=C(Oc1ccccc1)c1ccc(NC(=O)c2ccco2)cc1,109%
22,O=C1NC(=O)C(=Cc2ccc(Oc3ccc([N+](=O)[O-])cc3)cc2)C(=O)N1,111%
23,c1ccc2sc(SCc3ccc(-c4nnco4)cc3)nc2c1,77%
